{
  "source": "PubChem BioAssay AID1159580",
  "about": "(chemical genetic matrix, 2015)",
  "test": "chemical genetic growth profiling, strain panel (AID 1159580);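 note: tested at 20 µM; growth read once vehicle control cultures reached saturation at 30 °C; 1 = growth at the plate median or of vehicle wells; lower values mean less growth of the strain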",
  "settings": "S. cerevisiae deletion strains, growth OD",
  "note": "“And” between values parts separate entries of the source, which are not always exact repeats. Equal values may be shown once. Among all 5,500 compounds or so, about 2,000 (36%) were called active. Not shown: some 18% with an inconclusive outcome. The list shows a part of the results. Values without a mark were called inactive. Cut-off read from the data, not from the text of the source: active = normalized growth mostly below about 0.91 (no sharp cut-off); inconclusive = no clear call, values can overlap the other calls; inactive = mostly above about 0.92.",
  "data": [
    {"smiles": "NC(CO)C(=O)NNCc1ccc(O)c(O)c1O", "note": "(configuration not stated)", "values": [
      {"measurement": "normalized growth", "setting": "locus YAL013W, strain DEP1, hits give low values", "value": 0.941},
      {"measurement": "normalized growth", "setting": "locus YAL021C, strain ccr4, hits give low values", "value": 0.96},
      {"measurement": "normalized growth", "setting": "locus YAL026C, strain drs2, hits give low values", "value": 0.977},
      {"measurement": "normalized growth", "setting": "locus YAL030W, strain snc1, hits give low values", "value": 0.986},
      {"measurement": "normalized growth", "setting": "locus YAL040C, strain CLN3, hits give low values", "value": 0.967},
      {"measurement": "normalized growth", "setting": "locus YBL061C, strain skt5, hits give low values", "value": 0.999},
      {"measurement": "normalized growth", "setting": "locus YBR009C, strain hhf1, hits give low values", "value": 0.971},
      {"measurement": "normalized growth", "setting": "locus YBR021W, strain FUR4, hits give low values", "value": 1.02},
      {"measurement": "normalized growth", "setting": "locus YBR023C, strain chs3, hits give low values", "value": 0.984},
      {"measurement": "normalized growth", "setting": "locus YBR171W, strain sec66, hits give low values", "value": 0.996},
      {"measurement": "normalized growth", "setting": "locus YBR229C, strain ROT2, hits give low values", "value": 1.02},
      {"measurement": "normalized growth", "setting": "locus YBR231C, strain swc5, hits give low values", "value": 1},
      {"measurement": "normalized growth", "setting": "locus YBR279W, strain paf1, hits give low values", "value": 0.97},
      {"measurement": "normalized growth", "setting": "locus YCL011C, strain gbp2, hits give low values", "value": 0.946},
      {"measurement": "normalized growth", "setting": "locus YCL016C, strain dcc1, hits give low values", "value": 0.977},
      {"measurement": "normalized growth", "setting": "locus YCL029C, strain bik1, hits give low values", "value": 0.997},
      {"measurement": "normalized growth", "setting": "locus YCL069W, strain vba3, hits give low values", "value": 0.968},
      {"measurement": "normalized growth", "setting": "locus YCR088W, strain abp1, hits give low values", "value": 1},
      {"measurement": "normalized growth", "setting": "locus YDL005C, strain med2, hits give low values", "value": 1.01},
      {"measurement": "normalized growth", "setting": "locus YDL035C, strain GPR1, hits give low values", "value": 1.02},
      {"measurement": "normalized growth", "setting": "locus YDL040C, strain nat1, hits give low values", "value": 1.01},
      {"measurement": "normalized growth", "setting": "locus YDL074C, strain BRE1, hits give low values", "value": 0.98},
      {"measurement": "normalized growth", "setting": "locus YDL101C, strain DUN1, hits give low values", "value": 0.99},
      {"measurement": "normalized growth", "setting": "locus YDL185W, strain tfp1, hits give low values", "value": 1},
      {"measurement": "normalized growth", "setting": "locus YDL192W, strain arf1, hits give low values", "value": 0.998},
      {"measurement": "normalized growth", "setting": "locus YDR001C, strain nth1, hits give low values", "value": 0.982},
      {"measurement": "normalized growth", "setting": "locus YDR069C, strain doa4, hits give low values", "value": 0.966},
      {"measurement": "normalized growth", "setting": "locus YDR101C, strain arx1, hits give low values", "value": 0.971},
      {"measurement": "normalized growth", "setting": "locus YDR137W, strain rgp1, hits give low values", "value": 0.91},
      {"measurement": "normalized growth", "setting": "locus YDR150W, strain NUM1, hits give low values", "value": 1.03},
      {"measurement": "normalized growth", "setting": "locus YDR159W, strain sac3, hits give low values", "value": 1.02},
      {"measurement": "normalized growth", "setting": "locus YDR162C, strain NBP2, hits give low values", "value": 1.02},
      {"measurement": "normalized growth", "setting": "locus YDR195W, strain ref2", "value": 1.03},
      {"measurement": "normalized growth", "setting": "locus YDR297W, strain sur2, hits give low values", "value": 0.994},
      {"measurement": "normalized growth", "setting": "locus YDR318W, strain mcm21, hits give low values", "value": 1},
      {"measurement": "normalized growth", "setting": "locus YDR334W, strain swr1, hits give low values", "value": 0.982},
      {"measurement": "normalized growth", "setting": "locus YDR335W, strain msn5, hits give low values", "value": 0.995},
      {"measurement": "normalized growth", "setting": "locus YDR363W, strain ESC2, hits give low values", "value": 0.968},
      {"measurement": "normalized growth", "setting": "locus YDR388W, hits give low values", "value": 0.99},
      {"measurement": "normalized growth", "setting": "locus YDR392W, strain spt3, hits give low values", "value": 1.03},
      {"measurement": "normalized growth", "setting": "locus YDR502C, strain sam2, hits give low values", "value": 0.988},
      {"measurement": "normalized growth", "setting": "locus YEL003W, strain gim4, hits give low values", "value": 0.981},
      {"measurement": "normalized growth", "setting": "locus YEL037C, strain rad23, hits give low values", "value": 0.98},
      {"measurement": "normalized growth", "setting": "locus YEL061C, strain CIN8 (second series), hits give low values", "value": 0.981},
      {"measurement": "normalized growth", "setting": "locus YEL061C, strain CIN8, hits give low values", "value": 1.01},
      {"measurement": "normalized growth", "setting": "locus YER002W, strain NOP16, hits give low values", "value": 1},
      {"measurement": "normalized growth", "setting": "locus YER015W, strain faa2, hits give low values", "value": 0.947},
      {"measurement": "normalized growth", "setting": "locus YER016W, strain bim1, hits give low values", "value": 0.994},
      {"measurement": "normalized growth", "setting": "locus YER110C, hits give low values", "value": 0.984},
      {"measurement": "normalized growth", "setting": "locus YER111C, strain swi4, hits give low values", "value": 0.966},
      {"measurement": "normalized growth", "setting": "locus YER155C, strain BEM2 (second series), hits give low values", "value": 1.08},
      {"measurement": "normalized growth", "setting": "locus YER155C, strain BEM2, hits give low values", "value": 1},
      {"measurement": "normalized growth", "setting": "locus YER167W, strain BCK2, hits give low values", "value": 1.02},
      {"measurement": "normalized growth", "setting": "locus YFR010W, strain ubp6, hits give low values", "value": 0.989},
      {"measurement": "normalized growth", "setting": "locus YGL078C, strain dbp3, hits give low values", "value": 0.993},
      {"measurement": "normalized growth", "setting": "locus YGL086W, strain mad1, hits give low values", "value": 0.993},
      {"measurement": "normalized growth", "setting": "locus YGL167C, strain pmr1, hits give low values", "value": 0.996},
      {"measurement": "normalized growth", "setting": "locus YGL173C, strain kem1, hits give low values", "value": 1.01},
      {"measurement": "normalized growth", "setting": "locus YGL227W, strain vid30, hits give low values", "value": 1.01},
      {"measurement": "normalized growth", "setting": "locus YGL240W, strain doc1, hits give low values", "value": 1.06},
      {"measurement": "normalized growth", "setting": "locus YGL248W, strain PDE1, hits give low values", "value": 1.01},
      {"measurement": "normalized growth", "setting": "locus YGL253W, strain hxk2, hits give low values", "value": 0.958},
      {"measurement": "normalized growth", "setting": "locus YGR078C, strain PAC10, hits give low values", "value": 0.995},
      {"measurement": "normalized growth", "setting": "locus YGR135W, strain pre9, hits give low values", "value": 0.994},
      {"measurement": "normalized growth", "setting": "locus YGR229C, strain SMI1, hits give low values", "value": "0.775 (active)"},
      {"measurement": "normalized growth", "setting": "locus YGR252W, strain gcn5, hits give low values", "value": 0.986},
      {"measurement": "normalized growth", "setting": "locus YHR013C, strain ard1, hits give low values", "value": 0.987},
      {"measurement": "normalized growth", "setting": "locus YHR027C, strain rpn1, hits give low values", "value": "0.911 (active)"},
      {"measurement": "normalized growth", "setting": "locus YHR030C, strain SLT2, hits give low values", "value": "1.02 and 1.05"},
      {"measurement": "normalized growth", "setting": "locus YHR079C, strain IRE1 (second series), hits give low values", "value": 1},
      {"measurement": "normalized growth", "setting": "locus YHR079C, strain IRE1, hits give low values", "value": 1.06},
      {"measurement": "normalized growth", "setting": "locus YHR094C, strain hxt1, hits give low values", "value": 1.01},
      {"measurement": "normalized growth", "setting": "locus YHR129C, strain ARP1, hits give low values", "value": 1.01},
      {"measurement": "normalized growth", "setting": "locus YHR142W, strain chs7, hits give low values", "value": 0.964},
      {"measurement": "normalized growth", "setting": "locus YHR200W, strain rpn10, hits give low values", "value": 0.986},
      {"measurement": "normalized growth", "setting": "locus YIL066C, strain RNR3, hits give low values", "value": 1.03},
      {"measurement": "normalized growth", "setting": "locus YIL073C, strain SPO22, hits give low values", "value": 0.985},
      {"measurement": "normalized growth", "setting": "locus YIL125W, strain kgd1, hits give low values", "value": 0.995},
      {"measurement": "normalized growth", "setting": "locus YIR030C, strain dcg1, hits give low values", "value": 0.984},
      {"measurement": "normalized growth", "setting": "locus YJL092W, strain hpr5, hits give low values", "value": 0.996},
      {"measurement": "normalized growth", "setting": "locus YJL095W, strain BCK1 (second series), hits give low values", "value": 1},
      {"measurement": "normalized growth", "setting": "locus YJL095W, strain BCK1, hits give low values", "value": "1.01 and 1.05"},
      {"measurement": "normalized growth", "setting": "locus YJL115W, strain asf1, hits give low values", "value": 1},
      {"measurement": "normalized growth", "setting": "locus YJL129C, strain trk1, hits give low values", "value": 1.06},
      {"measurement": "normalized growth", "setting": "locus YJL134W, strain LCB3, hits give low values", "value": 1.01},
      {"measurement": "normalized growth", "setting": "locus YJL154C, strain vps35, hits give low values", "value": 0.993},
      {"measurement": "normalized growth", "setting": "locus YJL164C, strain tpk1, hits give low values", "value": 0.953},
      {"measurement": "normalized growth", "setting": "locus YJL166W, strain qcr8, hits give low values", "value": 1.02},
      {"measurement": "normalized growth", "setting": "locus YJL168C, strain set2, hits give low values", "value": 1},
      {"measurement": "normalized growth", "setting": "locus YJL187C, strain SWE1 (second series), hits give low values", "value": 0.988},
      {"measurement": "normalized growth", "setting": "locus YJL187C, strain SWE1, hits give low values", "value": 0.983},
      {"measurement": "normalized growth", "setting": "locus YJR043C, strain POL32, hits give low values", "value": 1.02}
    ]}
  ]
}
